From PubChem BioAssay
ROC1-CUL1 inh: human ROC1-CUL1 E3 ligase inhibition. P62877+Q13616. in vitro K48 di-Ub FRET, acceptor:donor ratio, 45 min. inhibition, % at 10 µM. 0.6% of 140,000 active. AID 1347404; in the data active = inhibition above about 25%
* marks the source's active call; other numbers are inactive results. Shown is part of a subset that was picked to be rich in hits.

SMILES | ROC1-CUL1 inh
CCN(CC)c1ccc(/C=C2\C(=O)NC(=S)N(c3ccc(OC)cc3OC)C2=O)o1 | 2.0
Cc1ccc(OCC(=O)Nc2ccc(Cl)cc2C(=O)c2ccccc2)c(Br)c1 | 8.2
COc1cc(C(c2c(C)[nH]n(-c3ccccc3)c2=O)c2c(C)[nH]n(-c3ccccc3)c2=O)cc(OC)c1OC | 62.2*
CCOc1ccc(N2C(=O)/C(=C/c3ccc(CN(CCC#N)S(C)(=O)=O)o3)C(=O)NC2=S)cc1 | 24.3
CCCC12CNCC(C)(CNC1)C2=O | 0.1
COc1ccc(C=C2C(=O)NC(=S)NC2=O)c(OC)c1 | -2.4
C=CCN1C(=O)/C(=C/c2cc(C)n(-c3cccnc3)c2C)C(=O)NC1=S | 3.8
N#CC(C#N)=Cc1csc2ccccc12 | -14.5
C=CCN1CCN(C(=O)Cc2c(F)cccc2Cl)CC1 | 14.6
CCC(=O)Nc1ccc(Cl)c(Cl)c1 | 12.3
O=C1NC(=S)NC(=O)C1=Cc1c2ccccc2cc2ccccc12 | -8.9
c1ccc2c(CNCCc3c[nH]c4ccccc34)cccc2c1 | -11.9
CCC1(c2ccccc2)C(=O)NC(=O)N(CCN2CCOCC2)C1=O (stereo not given) | 1.3
N#CC(C#N)=NNc1ccc2[nH]c(=O)[nH]c2c1 | 9.5
CSc1ccc(CN2CCN(C(=O)COc3cccc(C)c3)CC2)cc1 | 2.7
COc1cc(C2SCC(=O)Nc3c2c(-c2ccccc2)nn3-c2ccccc2)cc(OC)c1OC (stereo not given) | -1.1
c1n[nH]c(-n2cnnc2)n1 | -3.3
O=C1NC(=O)C(CCc2ccncc2)(c2ccccc2)C(=O)N1 | 4.4
Cc1ccc(C(NC(=O)NN(C(=O)c2cc(C)cc(C)c2)C(C)(C)C)P(=O)(Oc2ccccc2)Oc2ccccc2)cc1 (stereo not given) | 2.2
CC(Cc1cncs1)NC1CCN(c2ccc(CC(=O)NCCc3cccc(F)c3)cc2)CC1 (stereo not given) | -0.1
N#CC(C#N)=Cc1ccc([N+](=O)[O-])s1 | 27.0*
CC(C)c1ccc(C2N3CCCN23)cc1 (stereo not given) | 7.4
O=[N+]([O-])C12CNCC([N+](=O)[O-])(CNC1)C2 | 6.8
O=c1c2ccccc2[nH]c(=S)n1-c1ccc(Cl)cc1Cl | 0.9
Cc1cc(/C=C2\C(=O)NC(=O)N(Cc3ccccc3)C2=O)c(C)n1-c1ccc(Cl)c(C(=O)O)c1 | 35.8*
SMILES | ROC1-CUL1 inh
O=C1NC(=O)C(Br)(Br)C(=O)N1Cc1ccccc1 | 75.5*
Cc1ccccc1Cn1cccc(C(=O)Nc2nc3ccccc3s2)c1=O | 1.9
Cc1cc(C)nc(NC2=NCCS2)n1 | 9.3
CCN(CC)c1ccc(/C=C2\C(=O)NC(=S)N(C)C2=O)o1 | -2.3
CC(NS(C)(=O)=O)c1nnc2n1-c1ccc(Cl)cc1C(c1ccccc1Cl)=NC2 (stereo not given) | -4.2
CCC1(CC)C(=O)N=C(SC)NC1=O | -3.9
COc1ccc(N2C(=O)/C(=C/c3cc(C)n(-c4ccc(C(=O)O)cc4C)c3C)C(=O)NC2=S)c(OC)c1 | 36.7*
O=C1C(=O)c2c3ccccc3cc3cccc1c23 | -1.2
CN1CCc2nc(SCc3ccc(Cl)cc3)c(C#N)cc2C1 | -3.1
Cc1c(Cl)cccc1N1C(=O)/C(=C/c2ccc(-c3ccc(C(=O)O)cc3)o2)C(=O)NC1=S | 51.8*
CCOC(=O)N1CCN(CC(Cl)c2ccc(F)cc2)CC1 (stereo not given) | -4.4
Clc1ccc(C2N3CCCN23)c(Cl)c1 (stereo not given) | -4.8
COc1ccc(/C=C2/C(=O)N(Cc3ccco3)C(=O)N(C(C)C)C2=O)cc1 | 102.5*
COC(=O)OCC12CCC(O1)C1(C)C(=O)OCC21 (stereo not given) | 56.0*
Fc1ccccc1CCNCc1cccc(Cl)c1Cl | -4.1
c1nc2c([nH]1)CCNC2c1ccc2c(c1)OCO2 (stereo not given) | -1.6
CCOC(=O)c1c[nH]c(=S)n1C(C)c1ccccc1 (stereo not given) | -3.9
COCCN=CC1C(=O)NC(=O)NC1=O | 3.3
CCOc1ccc(N2C(=O)/C(=C/c3cc(C)n(-c4ccc(S(N)(=O)=O)cc4)c3C)C(=O)NC2=S)cc1 | 27.6*
CC(C)COC(=O)C(O)(c1ccccc1)c1ccccc1 | 5.3
COc1ccc(C=C2C(=O)N(C)C(=O)N(C)C2=O)cc1 | -8.2
O=C1NC(=S)NC(=O)C1=Cc1ccccc1OCc1ccc(C(=O)O)cc1 | -9.6
CC1CCOC(CBr)(c2cc(OC(=O)N(C)C)cc(OC(=O)N(C)C)c2)O1 (stereo not given) | 2.9
CCCCOc1ccccc1C1c2c(c3ccccc3oc2=O)OC(=N)C1C#N (stereo not given) | -2.4
O=C1NC(=O)N(Cc2ccc(F)cc2)C(=O)/C1=C\c1ccoc1 | 75.8*
